# From PubChem BioAssay AID590 (National Center for Advancing Translational Sciences (NCATS), 2007)
# Among all 59,000 compounds or so, about 6,500 (11%) were called active. Not shown: some 15% with an inconclusive outcome. Cut-off read from the data, not from the text of the source: active = max dye-equivalent concentration above about 10 nM; inconclusive = mostly about 1.1 nM to 9.6 nM; inactive = weaker than that. This excerpt belongs to a sample that is enriched for actives.
# Experiment: qHTS Assay for Spectroscopic Profiling in A350 Spectral Region
# Conditions: Compound autofluorescence, 340/450 nm, Alexa 350 dye-equivalents; hits give high values
row,SMILES,max dye-equivalent concentration
1,Cc1ccc(C)n1-c1ccncc1,inactive
2,Cc1cccc(NC(=O)CSc2nnc(CCCCCNC(=O)OC(C)(C)C)o2)c1C,inactive
3,CCOc1cc2c(cc1OCC)C(C(=O)O)C(c1ccc(OC)c(O)c1)N(C)C2=O (stereo not given),inactive
4,CC(=O)OCC(=O)[C@@]1(O)CC[C@@H]2[C@H]3CCC4=CC(=O)C=C[C@]4(C)[C@]3(F)[C@@H](O)C[C@@]21C,inactive
5,CCc1nnc(NC(=O)CSc2nnc(Cc3ccccc3)n2-c2ccc(OC)cc2)s1,inactive
6,Cc1nc2cnc(N3CCN(C)CC3)nc2n(C[C@H]2CCCO2)c1=O,59 nM (active)
7,CN(C)C(=O)c1ccc(-c2cncnc2Nc2ccccc2)cc1,inactive
8,COc1ccc(CCN(Cc2cc3cccc(C)c3[nH]c2=O)C(=O)N2CCCC2)cc1OC,inactive
9,COc1ccccc1-c1cc(NCc2cccs2)ncn1,inactive
10,C=CCn1c(SCC(=O)Nc2nc3ccccc3s2)nnc1-c1ccccc1O,inactive
11,Cc1cc(NC(=O)COC(=O)c2ccc(F)c(S(=O)(=O)N3CCOCC3)c2)no1,inactive
12,c1ccc(-n2nnnc2N2CCOCC2)cc1,inactive
13,COc1ccc2[nH]c(=O)c(CN(CC3CCCO3)C(=O)Nc3ccccc3)cc2c1 (stereo not given),100 nM (active)
14,NC(=O)CSC1=Nc2ccccc2C2=NC(CCC(=O)NCc3ccc(F)cc3)C(=O)N12 (stereo not given),420 nM (active)
15,CCCCCN(C(=O)NC(=O)Nc1ccccc1OC)S(C)(=O)=O,inactive
16,c1ccc(-c2[nH]ncc2-c2nc3ccccc3[nH]2)cc1,inactive
17,CCCCC(=O)Nc1cc(C)c2c(=O)oc3ccccc3c2n1,inactive
18,CCOC(=O)c1cccc(NC(=O)CCc2c(C)nc3ncnn3c2C)c1,inactive
19,COC(=O)C1=C(N)Oc2cc(C)oc(=O)c2C1c1cccnc1 (stereo not given),inactive
20,COc1cc(C2C(C(=O)c3sc(C)nc3C)=C(O)C(=O)N2CCN(C)C)cc(OC)c1OC (stereo not given),inactive
21,COc1ccc(OC)c(NC(=O)CCN2CCC(C)CC2)c1,inactive
22,CN(Cc1ccccc1)Cc1ccccc1F,inactive
23,CCOC(=O)C1CCN(C(=O)CSc2cc(=O)n(C)c3ccccc23)CC1,inactive
24,O=C(OCC(=O)N1CCN(C(=O)c2ccco2)CC1)c1ccccc1Cc1ccccc1,inactive

row,SMILES,max dye-equivalent concentration
1,Cc1ccc(OCC(=O)Nc2ccc(-c3nnc(-c4ccco4)o3)cc2)cc1,inactive
2,COC(=O)c1ccc(NC(=O)CSc2nnc(-c3ccncc3)n2C)cc1,inactive
3,COc1ccc(N2C(=O)CCC(C(=O)Nc3ccccn3)C2c2ccc(OC)c(OC)c2)cc1 (stereo not given),inactive
4,Cc1ccccc1N1CCN(S(=O)(=O)C[C@@]23CC[C@H](C[C@H]2NC(=O)[C@@H](N)CCS(C)(=O)=O)C3(C)C)CC1,inactive
5,O=C(CN(CC1CCCO1)C(=O)CNS(=O)(=O)c1ccccc1)NCc1ccccc1 (stereo not given),inactive
6,COc1ccc(S(=O)(=O)N2CCN(c3ncnc4c(-c5ccccc5)nsc34)CC2)cc1,120 nM (active)
7,CCOC(=O)Cc1c(C)nc2c(C#N)c(C)nn2c1C,11 nM (active)
8,CCOc1ccccc1C(=O)NCc1ccco1,inactive
9,CNc1nc(-c2ccccc2OC)nc2ccccc12,inactive
10,Cc1ccc(S(=O)(=O)N2CCC(N3CCCCCC3)CC2)cc1,inactive
11,CCOc1nc(-c2ccc(OC)cc2)ccc1-c1noc(-c2cc(OC)c(OC)c(OC)c2)n1,81 nM (active)
12,CCN1CCN(C(=O)CN(C)S(=O)(=O)c2ccc(OC)cc2)CC1,inactive
13,CCN(CC)P(=O)(/C(Cl)=C\Nc1c(C)n(C)n(-c2ccccc2)c1=O)N(CC)CC,inactive
14,Cc1ccc(C2(c3ccc(C)cc3)NC(=O)N(Cc3c(C)noc3C)C2=O)cc1,inactive
15,O=C(Cn1c(-c2ccccn2)nc2ccccc21)NCCN1CCOCC1,inactive
16,O=C(Cn1c(-c2ccc(Cl)cc2)noc1=O)N1CCN(c2ccccc2F)CC1,inactive
17,Cc1nc(Nc2ccc3c(c2)OCCO3)c2nnn(Cc3ccccc3Cl)c2n1,980 nM (active)
18,COc1ccc2c(c1)C(C)=CC(C)(C)N2C(=O)CNCc1ccc2c(c1)OCO2,inactive
19,Cc1nc(SCC(=O)Nc2cc(C)on2)c2c(C)c(C)sc2n1,inactive
20,c1coc(-c2nc3nc4ccccc4n3nc2-c2ccco2)c1,inactive
21,CCC(=O)N(Cc1cc2cc(OC)ccc2[nH]c1=O)c1ccccc1C,170 nM (active)
22,O=C(O)[C@@H](S)[C@H](S)C(=O)O,inactive
23,CC(C)Oc1ccc(C2NC(=O)NC2=O)cc1 (stereo not given),inactive
24,O=C1CC(c2cccc(F)c2)C2=C(CCCC2=O)N1 (stereo not given),inactive

row,SMILES,max dye-equivalent concentration
1,CN1C(=O)c2ccc(NC(=O)C3CCCCC3)cc2C1=O,320 nM (active)
2,C=CCNC(=O)CCCC(=O)NCC=C,inactive
3,Cc1nc2cnc(N3CCNCC3)nc2n(Cc2ccc(F)cc2)c1=O,110 nM (active)
4,O=c1c(F)cn(C2CCCO2)c(=O)n1Cc1ccccc1Cl (stereo not given),inactive
5,O=c1[nH]c(-c2cccs2)nc2ccccc12,inactive
6,C[C@H](CCC(=O)NCC(=O)O)[C@H]1CC[C@H]2[C@H]3[C@@H](C[C@@H](O)[C@]12C)[C@]1(C)CC[C@H](O)C[C@@H]1C[C@@H]3O,inactive
7,C/C(Cl)=C\Cn1c(Nc2cccc(C)c2)nc2c1c(=O)n(C)c(=O)n2C,inactive
8,C#CCNc1nc(C(C)C)nc2c1nnn2Cc1ccccc1F,inactive
9,COc1cc(-c2nc(S(=O)(=O)c3ccc(Cl)cc3)c(N(C)C)o2)cc(OC)c1OC,inactive
10,c1ccc2c(Nc3ccncc3)nc(-c3ccc4c(c3)OCO4)nc2c1,11 nM (active)
11,COc1ccccc1CNc1ccnc(-c2c(C)noc2C)n1,inactive
12,c1ccc(-n2ncc3c(N4CCCC4)ncnc32)cc1,inactive
13,Cc1c(S(=O)(=O)O)ccc(N=Nc2c(O)c(C(=O)O)cc3ccccc23)c1Cl,12 nM (active)
14,O=c1c(-c2cc(F)cc(F)c2)nc2cnc(Oc3ccccc3)nc2n1C[C@H]1CCCO1,15 nM (active)
15,CS(=O)(=O)N1CCC2(CC1)CN(Cc1ccccc1)C2,inactive
16,CCOC(=O)N1CCC(O)(c2cc(C)c(C)cc2C)CC1,inactive
17,COc1ccc(C2C(C(=O)Nc3ccccc3OC)=C(C)Nc3nnnn32)c(OC)c1 (stereo not given),inactive
18,CC(C)C(c1nnnn1C1CCCC1)N1CCN(c2ccccc2F)CC1 (stereo not given),inactive
19,CC(C)NC(=O)N1CC[C@@]2(CCCN(C(=O)c3cccn3C)C2)C1,inactive
20,Cc1cccc(N2CCN(C(=O)C3CCN(S(=O)(=O)c4cnc[nH]4)CC3)CC2)c1C,inactive
21,COc1ccc(C(=O)n2nc(-c3ccc(C)cc3)nc2N)cc1OC,31 nM (active)
22,CCOc1ccccc1NC(=O)CCc1ccc(C)o1,inactive
